Assay results from PubChem BioAssay (NCATS).
Values joined by “and” are separate entries in the source; they are usually repeats but may differ in a detail not shown here. Equal entries are not always repeated. Inconclusive results are not listed. Active and inactive are the calls of the source. Unless noted, calls come from the whole dose curve; as a rule, active = well fitted curve in the direction sought with a large enough effect; inconclusive = small, poorly fitted or top-dose-only effect, or another doubt; inactive = no such curve, though single readings can be large; an effect the other way counts as inactive or inconclusive.

How the values were obtained:
[1] = Cellular Toxicity (caspase-3) HepG2 (AID 654); conditions: HepG2 caspase-3 activation, luminescence, 0% = DMSO only, 100% = tamoxifen; series mostly up to 92.2 µM;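 note: cells exposed to compound for 16 hours before reading; 0% = DMSO alone and 100% = caspase signal from 100 µM tamoxifen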
How it was run: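 Caspase 3/7 activation in HepG2 is measured as rising luminescence after a 16 hr treatment at 37 °C. Values are scaled between DMSO basal and 100 uM tamoxifen, and AC50 is fitted with the Hill equation.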

[2] = Cellular Toxicity (caspase-3) Jurkat (AID 655); conditions: Jurkat caspase-3 activation, luminescence, DMSO = 0%, tamoxifen = 100%; series mostly up to 92.2 µM;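 note: cells exposed to compound for 16 h at 37 °C before reading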
How it was run: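 qHTS in human Jurkat T-cell leukemia line: 16 hr compound treatment at 37 °C, caspase-3/7 activity measured by Caspase-Glo luminescence. AC50 derived from Hill equation.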

[3] = Cellular Toxicity (caspase-3) HUV-EC-C (AID 656); conditions: HUV-EC-C cells, caspase-3 activation (apoptosis), vehicle = 0, 100 µM tamoxifen = 100%; series mostly up to 92.2 µM
How it was run: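 Concentration-dependent caspase 3/7 induction was assessed in HUV-EC-C cells exposed for 16 hours. Data scaled between DMSO and tamoxifen (100 uM) controls.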

[4] = Cellular Toxicity (caspase-3) SHSY5Y (AID 657); conditions: SH-SY5Y caspase-3 activation, DMSO zero, 10 µM staurosporine = 100%; series mostly up to 91.7 µM;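 note: cells exposed to compound for 16 hours at 37 °C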
How it was run: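 Readout: caspase-cleaved peptide-aminoluciferin substrate driving luciferase light in SH-SY5Y neuroblastoma cells after 16 h treatment. Response normalized to DMSO and 10 uM staurosporine controls.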

[5] = Cellular Toxicity (caspase-3) BJ (AID 658); conditions: BJ fibroblasts, luminescence, normalized: DMSO 0%, staurosporine 100%; series mostly up to 91.7 µM
How it was run: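 qHTS, BJ fibroblasts, 1000 cells/well; 5 hr preincubation, 16 hr compound, 37 °C; Caspase-Glo 3/7 reagent, 1 hr RT; luminescence. DMSO = 0%, 10 uM staurosporine = 100%. Hill-equation AC50.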

[6] = Cellular Toxicity (caspase-3) MRC-5 (AID 659); conditions: MRC-5 cells, luminescence, normalized: DMSO 0%, 10 µM staurosporine 100%; series mostly up to 91.7 µM
How it was run: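 MRC-5 fibroblasts, 1500/well; 16 h cpd, 37 °C; Caspase-Glo 3/7, 1 h RT; lumi read. Norm: DMSO = 0%, 10 uM staurosporine = 100%. Hill-fit AC50 from qHTS conc-response.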

[7] = Cellular Toxicity (caspase-3) Mesangial (AID 660); conditions: mesangial cells, normalized: DMSO 0%, 100 µM tamoxifen 100%; series mostly up to 91.7 µM;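 note: combined caspase 3 and 7 activity read by Caspase-Glo luminescence; cells exposed to compound for 16 h before the caspase read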
How it was run: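 Seed cells derived from normal human renal glomeruli, incubate 5 h, add compounds across concentrations and incubate 16 h at 37 °C. Caspase 3/7 activation is then quantified by luciferase light, with AC50 derived by Hill modeling.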

[8] = Cellular Toxicity (caspase-3) SK-N-SH (AID 661); conditions: SK-N-SH caspase-3 activation, qHTS, DMSO as zero, staurosporine as full; series mostly up to 91.7 µM
How it was run: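 Cells were seeded and incubated 5 hr at 37 °C, dosed with compound over a concentration range for 16 hr, then given Caspase-Glo 3/7 reagent for 1 hr at room temperature before luminescence reading.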

[9] = Cellular Toxicity (caspase-3) H-4-II-E (AID 663); conditions: H-4-II-E rat hepatoma, scaled: DMSO 0%, 100 µM tamoxifen 100%; series mostly up to 92.2 µM;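 note: cells exposed to compound for 16 hr before readout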
How it was run: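 H-4-II-E rat hepatoma, 1500 cells/well, 5 hr settle at 37 °C; compound 16 hr, 37 °C, complete medium; Caspase-Glo 3/7, 20 min RT; luminescence. DMSO = 0%, 100 uM tamoxifen = 100%; Hill-equation AC50.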

[10] = Cellular Toxicity (caspase-3) Hek293 (AID 664); conditions: HEK293 caspase-3 activation, DMSO = 0%, 100 µM tamoxifen = 100%; series mostly up to 92.2 µM;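 note: cells exposed to compound for 16 h at 37 °C before readout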
How it was run: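 qHTS, HEK293 (human embryonic kidney), 16 h cpd exposure in complete medium. Caspase-3/7 activation = luminescence increase; normalized to DMSO/100 uM tamoxifen; Hill-fit AC50.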

[11] = Cellular Toxicity (caspase-3) N2a (AID 665); conditions: N2a cells, luminescence, normalized: DMSO 0%, 10 µM staurosporine 100%; series mostly up to 92.2 µM;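 note: compound exposure lasted 16 h at 37 °C before readout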
How it was run: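 Caspase-3/7 activation, measured as increased luminescence from aminoluciferin release, is quantified in mouse N2a cells exposed to compounds for 16 h. Values are normalized to DMSO and 10 uM staurosporine, with AC50 derived by Hill modelling.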

[12] = Cellular Toxicity (caspase-3) NIH 3T3 (AID 666); conditions: NIH 3T3 caspase-3 activation, apoptosis/toxicity, 0% DMSO, 100% is 100 µM tamoxifen; series mostly up to 92.2 µM;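 note: 0% = DMSO basal and 100% = 100 µM tamoxifen stimulation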
How it was run: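 Cells were plated at 1000 per well and incubated 5 hr at 37°C, then compound was added for 16 hr. Caspase-Glo 3/7 reagent followed for 20 min at room temperature before luminescence was read.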

[13] = Cellular Toxicity (caspase-3) Renal Proximal Tubule (AID 667); conditions: renal proximal tubule cells, primary cells freshly taken from rat, solvent-only wells 0%, staurosporine 100%; series mostly up to 91.7 µM;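 note: cells exposed to compound for 16 hours at 37 °C before detection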
How it was run: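 Caspase-Glo 3/7 read-out, rat primary kidney proximal tubule cells. Compound exposure 16 h, 37 °C; detection after 1 h at RT. Activity scaled to DMSO and 10 uM staurosporine.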

[14] = qHTS assay for small molecule disruptors of the mitochondrial membrane potential - 1 hr assay (AID 651754; calls by dose curve; note: % is set by controls: 0 for no effect and ±100 for the full control effect; nearly all actives have a fitted effect of over 35% in size); conditions: series mostly up to 92.2 µM
How it was run: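 Loss of mitochondrial potential shifts the cationic dye from red mitochondrial aggregates to green cytoplasmic monomers. Cells (HepG2) are treated with compound for 1 hr before a 30 min dye incubation at 37C.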

[15] = qHTS assay for small molecule disruptors of the mitochondrial membrane potential - 5 hr assay (AID 651755; calls by dose curve; note: % is set by controls: 0 for no effect and ±100 for the full control effect; nearly all actives have a fitted effect of over 40% in size); conditions: JC-1-type ratio dye; series mostly up to 92.2 µM
How it was run: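 Read-out: ratiometric Mito-MPS fluorescence, green monomer (ex 490/em 535) vs red mitochondrial aggregate (ex 540/em 590). HepG2 cells treated 5 hr at 37C before 30 min dye loading.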

[16] = biological target: Tumor necrosis factor (Homo sapiens) (UniProt P01375); experiment: qHTS assay to identify small molecules that stimulate Tumor Necrosis Factor-alpha (TNF-alpha) secretion (AID 651757; active = well fitted curve in the direction sought with a large enough effect in the signal ratio; the % refers to the signal ratio; note: 0% is about no effect); conditions: Human cells, HTRF 665/615 ratio; series mostly up to 92.2 µM
How it was run: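 Human monocytic THP-1 cells are plated, treated with compound and held at 37 C for 17 hrs. Labeled anti-TNF-alpha antibody mixture is then added; after 3 hr at room temperature, TR-FRET signal reports secreted TNF-alpha.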

[17] = qHTS assay for environmental chemicals that activate the Aryl hydrocarbon Receptor (AhR) signaling pathway (AID 651777); conditions: 1A2-DRE human hepatoma cells, luciferase, 24 h; active compounds read high; note: % of control where 0% means no effect; nearly all actives have a fitted effect of over 15% in size
How it was run: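 1A2-DRE human hepatoma reporter line; 1,200 cells/well; cmpd or DMSO 24 h, 37 C/5% CO2; One-Glo 30 min RT; luciferase lum.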

[18] = biological target: Peroxisome proliferator-activated receptor alpha (Homo sapiens) (UniProt Q07869); experiment: qHTS assay for small molecule agonists of the peroxisome proliferator-activated receptor alpha (PPARalpha) signaling pathway (AID 651778); conditions: PathHunter PPARalpha complementation, chemiluminescence, 6 h; active compounds read high; note: % of control where 0% means no effect
How it was run: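 Enzyme-fragment complementation assay in which ligand-bound PPARalpha translocates and forms an active enzyme that generates chemiluminescence. Cells were plated overnight, exposed to compound for 6 hr at 37 C, and then given detection reagent for 60 min at room temperature.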

[19] = qHTS assay for small molecule agonists of the antioxidant response element (ARE) signaling pathway measured by Nrf2-dependant transcriptional activity (AID 720636; active = well fitted curve in the direction sought with a large enough effect in the repeat runs; an effect the other way counts as inactive or inconclusive;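 note: HepG2 cells with an ARE-driven luciferase reporter; % of control where 0% means no effect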); conditions: ARE-luc HepG2, Nrf2 luciferase reporter, 16 h; series mostly up to 92.4 µM
How it was run: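 Cells: ARE-luc HepG2 with Nrf2-responsive luciferase. Medium contained 1% dialyzed FBS. Compound exposure lasted 16 hr at 37 C and 5% CO2, followed by ONE-Glo luciferase detection.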

[20] = qHTS assay for small molecule antagonists of the retinoid-related orphan receptor gamma (ROR-gamma) signaling pathway - cell viability counter screen (AID 720652; active = well fitted curve in the direction sought with a large enough effect in the repeat runs; an effect the other way counts as inactive or inconclusive;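 note: CHO reporter cells with doxycycline-induced ROR-gamma expression; compound exposure lasted 16 hr before ATP read; % is set by controls: 0 for no effect and ±100 for the full control effect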); conditions: RORgamma reporter cell line viability counter screen; series mostly up to 92.2 µM
How it was run: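 Steps: seed CHO cells bearing TET-inducible ROR and ROR response element-luciferase; rest 5 hr at 37 C; add compound, then doxycycline; incubate 16 hr; add CellTiter-Glo and read luminescence as ATP-based viability.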

Sequence of Tumor necrosis factor (Homo sapiens) (P01375 whole entry, looked up): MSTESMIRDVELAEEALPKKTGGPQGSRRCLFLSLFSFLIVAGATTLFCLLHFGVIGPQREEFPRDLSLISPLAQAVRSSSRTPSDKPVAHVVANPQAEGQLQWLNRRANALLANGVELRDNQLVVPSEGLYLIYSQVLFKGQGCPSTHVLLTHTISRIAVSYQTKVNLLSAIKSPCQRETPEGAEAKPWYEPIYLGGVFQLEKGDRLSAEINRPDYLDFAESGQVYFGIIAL
Sequence of Peroxisome proliferator-activated receptor alpha (Homo sapiens) (Q07869 whole entry, looked up, the tested form may be a part): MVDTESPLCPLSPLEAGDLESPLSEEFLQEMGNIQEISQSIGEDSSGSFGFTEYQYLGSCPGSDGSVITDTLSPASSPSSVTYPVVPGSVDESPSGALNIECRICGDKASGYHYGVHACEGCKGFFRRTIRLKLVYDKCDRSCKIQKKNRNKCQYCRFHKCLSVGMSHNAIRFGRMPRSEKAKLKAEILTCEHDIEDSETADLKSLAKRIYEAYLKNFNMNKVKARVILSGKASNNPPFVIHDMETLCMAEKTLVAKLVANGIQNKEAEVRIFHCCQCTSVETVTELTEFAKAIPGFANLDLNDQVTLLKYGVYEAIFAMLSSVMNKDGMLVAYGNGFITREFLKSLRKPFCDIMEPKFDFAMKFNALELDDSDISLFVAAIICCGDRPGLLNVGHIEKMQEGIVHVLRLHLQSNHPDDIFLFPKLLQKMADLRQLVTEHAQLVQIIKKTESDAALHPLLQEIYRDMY

Cc1occc(=O)c1O
inactive: outcome [1] | outcome [2] | outcome [3] | outcome [4] | outcome [5] | outcome [6] | outcome [7] | outcome [8] | outcome [9] | outcome [10] | outcome [11] | outcome [12] | outcome [13] | outcome [14] | outcome [15] | outcome [16] | activation [17] 0.287% | max response [18] -2.16% | outcome [19] | outcome [20]

CC1=CC(=O)CC(C)(C)C1(O)/C=C/C(C)=C\C(=O)O (stereo not given)
inactive: outcome [1] | outcome [2] | outcome [3] | outcome [4] | outcome [5] | outcome [6] | outcome [7] | outcome [8] | outcome [9] | outcome [10] | outcome [11] | outcome [12] | outcome [13] | outcome [14] | outcome [15] | outcome [16] | activation [17] -0.944% | max response [18] 6.6% | outcome [19] | outcome [20]

COS(C)(=O)=O
inactive: outcome [1] | outcome [2] | outcome [3] | outcome [4] | outcome [5] | outcome [6] | outcome [7] | outcome [8] | outcome [9] | outcome [10] | outcome [11] | outcome [12] | outcome [13] | outcome [14] | outcome [15] | outcome [16] | activation [17] -0.488% | max response [18] 5.12% | outcome [19] | outcome [20]

C=C(C)[C@H]1CC=C(C)C(=O)C1
inactive: outcome [1] | outcome [2] | outcome [3] | outcome [4] | outcome [5] | outcome [6] | outcome [7] | outcome [8] | outcome [9] | outcome [10] | outcome [11] | outcome [12] | outcome [13] | outcome [14] | outcome [15] | outcome [16] | activation [17] -0.835% and 2.01% | max response [18] -1.19% and -3.66% | outcome [19] | outcome [20]

C=CC(C)(O)CCC=C(C)C (stereo not given)
inactive: outcome [1] | outcome [2] | outcome [3] | outcome [4] | outcome [5] | outcome [6] | outcome [7] | outcome [8] | outcome [9] | outcome [10] | outcome [11] | outcome [12] | outcome [13] | outcome [14] | outcome [15] | outcome [16] | activation [17] -0.577% and 0.957% | max response [18] -3.46% and 0.843% | outcome [19] | outcome [20]
